# TNAP act DEA: human TNAP enzyme activators, primary screen, biochemical, luminescent, intermediate phosphate acceptor level. 64,000 tested, under 10 active. Alkaline phosphatase, tissue-nonspecific isozyme (Homo sapiens), P05186. activation factor at 20 µM. purified TNAP, CDP-star luminescence, 100 mM DEA, 30 min; hits give high values; scale: 0 levamisole-inhibited, 1 vehicle-only enzyme;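 active = activation factor of at least 2 at 20 µM, relative to controls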
# PostGolgi yeast: phenotypic screen on post-Golgi transport, primary screen. inhibition, % at 10 µM. AID 739, 2007. post-Golgi transport phenotypic cell assay. 0.9% of 98,000 active;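 also: yeast cells grown in 1536-well plates; yeast grown about 18 h at 30C before absorbance read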
# Smad3 FoxH1 inh: Smad3/FoxH1 peptide binding inhibitors, primary screen, biochemical, TR-FRET; inhibition, % at 25 µM; TR-FRET Smad3/Dy647-FoxH1 peptide binding, europium anti-His; 0.29% of 88,000 active; AID 630, 2007; Mothers against decapentaplegic homolog 3 (Homo sapiens), P84022;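 active = compounds that reduce the energy-transfer binding signal between the protein and its labelled peptide by more than half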;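 also: 0% = Smad3 plus labelled peptide maximal FRET and 100% = peptide-only background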
# Cav32 inh: Cav3.2 calcium influx blockers – cell-based, Fluo-4 calcium fluorescence, FDSS, MLSMR library, primary screen | Cav3.2-expressing cells; hits give low values | B-score at 10 µM | 4% of 100,000 active | AID 449739, 2010;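 active = single-dose well whose peak fluorescence ratio is a statistical outlier from its plate by either plate-standardised score or position-corrected B-score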
# PostGolgi ctrl: growth inhibition of yeast control strain, primary screen, counter-screen for post-Golgi transport modulator project; efflux-deficient yeast background strain, growth absorbance A615, 16 h; inhibition, % at 10 µM; 5% of 98,000 active
# DAT uptake mod: changed hDAT dopamine uptake under cocaine IC80, either direction, primary screen, cocaine antagonist project, cell-based, LLC-PK1 hDAT, [14C]-dopamine uptake, MLSMR; Sodium-dependent dopamine transporter (Homo sapiens), Q01959; LLC-PK1 hDAT cells, [14C]-dopamine uptake with cocaine IC80; actives deviate in either direction; B-score at 10 µM; 1.3% of 110,000 active; AID 449768, 2010;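 active = Z score or B-score, a plate-position-corrected score, falls beyond the plate's 99.7% confidence bounds, in either direction; inactive = both scores lie inside the 99.7% bounds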;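 also: scored against the spread of the other compound wells on the same plate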
# * = called active by the depositor; x = no result given; [ ] = dose if it differs, or a comment. In the library only some 8.7% were active in any assay of this set; here they are far more common. Rule as the data show it, unless noted: active = inhibition above about 30%; inactive = the rest.
SMILES,TNAP act DEA,PostGolgi yeast,Smad3 FoxH1 inh,Cav32 inh,PostGolgi ctrl,DAT uptake mod
O=S(=O)(Nc1nc2ccccc2nc1NCc1ccco1)c1ccc(Cl)cc1,0.8,-8,-2,-4.8*,38*,-0.34
CCOC(=O)C1C(=O)CC(C)(O)C(C(=O)OCC)C1c1cccc(OC(F)(F)C(F)F)c1 (stereo not given),0.9,-12,16,x,-2,0.27
Cc1ccc(-n2nnnc2-c2cnc(-c3cccnc3)nc2C(F)(F)F)cc1,x,2,x,-1.4,8,1.7
CC1(C)CC(=O)C(C=NCC2CCNCC2)=C(O)C1,0.9,24,14,0.76,12,-1.2
CCCCCCNC(=O)CC(c1ccccc1)c1cc(Br)ccc1O (stereo not given),x,x,0,-5.9*,x,0.75
CCCc1cc(-c2[nH]ncc2-c2ccc(C(=O)OCC)o2)c(O)cc1O,1.1,7,13,-0.081,11,-0.44
CCC(Sc1nnnn1-c1ccccc1)C(=O)Nc1nc2ccccc2s1 (stereo not given),0.9,9,x,-6.7*,44*,2.3
CC(C)CC(=O)NC(NC(=S)Nc1cccc2cccnc12)C(Cl)(Cl)Cl (stereo not given),x,0,x,-0.035,17,-0.22
Cc1nc2ncnn2c(C)c1CCC(=O)N1CCN(c2ccccn2)CC1,0.9,-6,-9,-0.092,-6,-0.2
Cc1c(C(=O)NC2CCCc3ccccc32)oc2ccccc12 (stereo not given),x,12,x,-4.6*,-10,-0.49
O=C(NC1CCCC1)C(c1ccsc1)N(Cc1ccccc1)C(=O)Cc1cccs1 (stereo not given),x,-4,x,x,11,x
Cc1cccc(C)c1Nc1nnc(SCc2cc([N+](=O)[O-])cc3c2OCOC3)s1,x,4,10,-2.1,33*,-0.57
Cc1cc(NS(=O)(=O)c2ccc(NC(=O)Nc3cccc(Cl)c3)cc2)no1,0.8,-4,11,0.11,7,-0.64
COc1ccccc1-c1cc2nc(C)c(CCC(=O)NC(C)CCc3ccco3)c(C)n2n1 (stereo not given),x,2,2,-1.4,37*,1
CCOC(=O)C1CCN(Cc2ccc(N(C)C)cc2)CC1,0.9,7,-11,x,0,-0.075
CCN(CC)CCNC(=O)CCCCn1c(=S)[nH]c2c([nH]c3ccc(OC)cc32)c1=O,0.9,-10,16,0.18,9,2.6*
CCOC(=O)C1=C(COc2ccc(F)cc2Cl)NC(=O)NC1c1cc(C)ccc1C (stereo not given),x,1,x,-0.36,30*,-1.2
COc1ccc(NC(=O)CCc2nc(-c3ccc(C)cc3)no2)cc1Cl,0.9,0,-5,-0.77,9,-0.47
CC1(c2nnc(-c3cccc(Cl)c3)o2)CC(c2ccc(C#N)cc2)=NO1 (stereo not given),x,x,x,-0.57,x,0.24
O=C(Nc1nn(Cc2ccc(Cl)cc2)cc1Br)c1ccc(COc2ccccc2Cl)o1,x,4,x,-6.2*,2,0.33
Cc1cccc(-n2c(O)c(C=Nc3c(C)n(C)n(-c4ccccc4)c3=O)c3ccccc3c2=O)n1,0.9,2,10,-1.6,10,3.8*
O=C(Nc1nc(-c2cccs2)cs1)c1ccc(S(=O)(=O)N2CCCCC2)cc1,0.8,18,-7,-6.1*,41*,2.5
Cc1cc(Cl)ccc1NC(=S)NCc1ccc(Cl)cc1,x,6,x,0.1,-2,-0.52
COC(=O)NC1CSCC1OC(=O)CN1C(=O)c2ccccc2C1=O (stereo not given),0.9,2,2,0.54,40*,-0.12
O=C(CN1C(=O)NC2(CCCCCC2)C1=O)N1CCC(Cc2ccccc2)CC1,0.9,x,-11,4.3*,x,1.4
SMILES,TNAP act DEA,PostGolgi yeast,Smad3 FoxH1 inh,Cav32 inh,PostGolgi ctrl,DAT uptake mod
CCCc1cc(=O)[nH]c(SCC(=O)N(CC(C)C)C2CCS(=O)(=O)C2)n1 (stereo not given),0.9,0,0,0.17,9,3.1*
O=C(CSc1ncc(C(F)(F)F)cc1Cl)N1CCN(S(=O)(=O)c2ccc(Cl)cc2)CC1,x,-9,x,x,16,x
O=C(Nc1nc2ccccc2[nH]1)C1CC(=O)N(c2ccc3c(c2)OCCO3)C1 (stereo not given),0.9,-6,-8,-0.47,15,0.16
Cc1ccc(S(=O)(=O)N(CC(=O)N2CCC(C(N)=O)CC2)c2cccc(C(F)(F)F)c2)cc1,1,43*,2,0.33,5,-0.59
Cc1cc2sc(C(=O)O)c(C)c2s1,x,x,54*[fluorescence artefact?],-0.042,x,-0.017
Cc1ccc(NC(=O)CS(=O)Cc2nc(-c3ccc(C)cc3)oc2C)cc1 (stereo not given),x,-2,0,-4.6*,12,0.34
COc1ccc(-c2cc([C@H]3[C@@H]4C=CCC[C@@]4(C)C(=O)N3Cc3ccccc3)ccc2F)cc1,x,x,x,-1.7,x,0.67
CC(C)N(Cc1nc(-c2ccccc2)no1)C(=O)CN(C)S(=O)(=O)c1ccccc1,0.9,-10,-7,0.11,34*,0.12
Cc1ccc(C)c(C(=O)CN2C3=NCCCN3c3ccccc32)c1,x,4,9,-1.9,10,0.15
CCOc1ccc(C2CC(=O)NC3=C2C(=O)CCC3)cc1Cl (stereo not given),0.9,-6,-11,0.36,1,-0.24
CN1CCN(CCC(=O)Nc2cccc(F)c2)CC1,0.9,-7,10,-5*,5,-0.47
CCOC(=O)COc1ccc(S(=O)(=O)NCc2ccncc2)cc1,0.9,2,-2,-5.3*,12,0.3
O=c1[nH]n(-c2ncnc3c2cnn3-c2ccccc2)c(=O)c2ccccc12,1.3,3,-2,-1.3,0,1.2
CC(C)C[C@H](NC(=O)c1nc[nH]c1C(=O)N1CCN(c2ccccc2)CC1)C(=O)OC(C)(C)C,x,x,x,-1.6,x,0.61
Clc1ccc(OCc2nn3c(C4CCCCC4)nnc3s2)cc1,0.9,12,-6,-2.7,42*,1.3
COc1ccccc1CC(=O)O/N=C(\N)Cc1cccc2ccccc12,x,-3,x,-2.2,30*,-0.31
CC1(C)Cc2c(sc3c2c(=N)n(Cc2ccco2)c(=O)n3Cc2ccc(F)cc2)CO1,0.9,14,-11,-2.5,64*,0.82
COc1cccc(C(O)CC(N)=O)c1 (stereo not given),0.9,4,-1,0.12,-1,1.6
CCOC(=O)c1sc(=S)n(Cc2ccccc2)c1N,0.8,7,-5,-6.7*,14,0.012
COC(=O)CCc1c(C)[nH]c(C(=O)OCc2ccccc2)c1C,0.8,13,1,-3.2,31*,-0.029
CC1(C)Cc2c(C#N)c(N3CCN(C(=O)c4ccco4)CC3)nc(-c3ccco3)c2CS1,0.9,6,x,-0.076,21,-0.082

# Source: PubChem (several laboratories)
